Screens from PubChem.
HEK293 cAMP ctrl: qHTS Assay for Agonists of the Thyroid Stimulating Hormone Receptor: Activators of Intracellular cAMP Concentrations in Parental HEK 293 | parental HEK293 CNG cAMP sensor, membrane potential fluorescence | Potency, µM (top dose mostly 57.1 µM), inactives show top-dose activation, actives largely listed as activators | actives 2.5% (n = 73,000) | AID 938, 2007; further: potency means the concentration at half of the fitted maximal effect; % of control where 0% means no effect; nearly all actives have a fitted effect of over 55% in size
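Counterscreen for endogenous-receptor signalling: CNG-channel HEK 293 cells report cAMP rise by membrane depolarization. After 60 min dye equilibration with 100 uM RO 20-1724, compounds incubated 30 min before bottom-read fluorescence at 590 nm.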
TSHR ag: qHTS Assay for Agonists of the Thyroid Stimulating Hormone Receptor. Potency, µM (doses to about 57.1 µM), for the others: at the top dose activation, usual class: activators. HEK293-CNG-TSHR cells (CNG channel as cAMP sensor), membrane potential dye, cAMP. AID 926, 2007. actives 0.48% (n = 73,000). Thyrotropin receptor (Homo sapiens), P16473; active means well fitted activation curve with a large enough effect in the main read-out, with a control signal flat, not every such curve was filed as active; inconclusive means small, poorly fitted or top-dose-only effect, or a change in a side signal; inactive means no such curve, though single readings can be large or run the other way; % of control where 0% means no effect;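 further: the control signal comes from parental cells without the receptor; potency means the concentration at half of the fitted maximal effect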
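cAMP rise detected as CNG-channel membrane depolarization by fluorescent dye (emission 590 nm), 30 min after compound, following 60 min dye loading containing 100 uM RO 20-1724 at room temperature. Cells: TSHR/CNG HEK 293, with parental CNG HEK 293 as control.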
Pol III holo inh: qHTS Assay for Inhibitors of DNA Polymerase III Holoenzyme System. reconstituted DNA polymerase III holoenzyme replication, biochemical. Potency, µM (series often up to 57.1 µM), inactives show at the top dose activity change, negative = inhibition. actives 0.25% (n = 71,000); further: potency means the concentration at half of the fitted maximal effect; on the % scale 0 is the no-effect control and ±100 the full control effect
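Reconstituted *E. coli* holoenzyme (0.35 nM Pol III, 1 nM beta, 154 nM SSB, 2 nM primase) was preincubated with compound for 15 min at RT. Synthesis on 1.4 nM ssM13Gori ran 35 min, then was stopped with PicoGreen/EDTA and read as dsDNA fluorescence.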
YjeE inh: qHTS Assay for Inhibitors of YjeE; tRNA threonylcarbamoyladenosine biosynthesis protein TsaE (Escherichia coli (strain …; purified YjeE enzyme, qHTS inhibition assay; Potency, µM; actives 0.05% (n = 71,000); AID 605, 2007
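Purified YjeE (10 uM) with BODIPY Texas Red-labeled ADP probe (2 uM); compounds pin-transferred, 15 min at room temperature. Binding inhibition read as decreased fluorescence polarization; ADP titration as control.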
BRCT PPI red: qHTS Assay for Inhibitors of BRCT-Phosphoprotein Interaction (Red Fluorophore); BRCT-phosphopeptide binding, red fluorescence polarization; actives 0.03% (n = 75,000); Potency, µM (doses to about 76.9 µM), for inactives: at the top dose activity change, negative = inhibition, usual class: inhibitors; AID 892, 2007; Breast cancer type 1 susceptibility protein (Homo sapiens), P38398; further: on the % scale 0 is the no-effect control and ±100 the full control effect
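Rhodamine-labelled pBACH1 10-mer (100 nM) bound to BRCT domain (100 nM) at pH 7.3; compounds incubated 12 min room temperature, polarization read. Free peptide defines full inhibition; unlabelled decapeptide titrated as control.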
BRCT inh green: qHTS Assay for Inhibitors of BRCT-Phosphoprotein Interaction (Green Fluorophore). actives 0.05% (n = 75,000). Breast cancer type 1 susceptibility protein (Homo sapiens), P38398. Potency, µM (highest dose often 76.9 µM), inactives show top-dose activity change, negative = inhibition, most hits filed as inhibitors. BRCA1 BRCT-phosphopeptide binding, green fluorescence polarization;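 further: potency means the concentration at half of the fitted maximal effect; plate controls were peptide without protein for full effect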
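Compounds were incubated for 12 min at room temperature with a complex of 100 nM fluorescein-tagged pBACH1 decapeptide and 250 nM His-tagged BRCT protein. Buffer was phosphate pH 7.3 with EDTA, DTT and Tween 20. Disruption of binding lowers the polarization signal.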
* hit, by the source's call; i = inactive; ? = inconclusive; . = not tested or not shown; [ ] = remark or other dose. An excerpt weighted towards active compounds, which were near 3.2% of everything screened. Unless noted, the call rests on the fitted dose curve; in most records, active means well fitted curve in the direction sought with a large enough effect; inconclusive means small, poorly fitted or top-dose-only effect, or another doubt; inactive means no such curve, though single readings can be large; an effect the other way counts as inactive or inconclusive.

SMILES	HEK293 cAMP ctrl	TSHR ag	Pol III holo inh	YjeE inh	BRCT PPI red	BRCT inh green
COCCn1c(SCC(=O)N2CCC(C)CC2)nc2ccccc2c1=O	20µM*	?	-3%	i	0%	0%
CS(=O)(=O)N1CCC2(CCCN(C(=O)Nc3ccccc3)C2)CC1	13%	5%	-4%	i	0%	-2%
CCN(CC)CCOC(=O)c1c(C)oc2ccc(O)cc12	27%	13%	-2%	i	1%	-1%
CC1(C)OC(C(O)(c2cc(F)c(F)c(F)c2)c2cc(F)c(F)c(F)c2)C(C(O)(c2cc(F)c(F)c(F)c2)c2cc(F)c(F)c(F)c2)O1 (configuration not stated)	6%[11.4 µM]	10%[11.4 µM]	.	.	2%[15.4 µM]	-1%[15.4 µM]
Cc1cccc(CNc2ncncc2-c2ccccc2C)c1	?	?	-18%	i	0%	0%
N=C(C[C@@H](O)COc1ccccc1-c1ccccc1)N1CCCCC1	32µM*	?	-8%	i	0%	0%
CC(=O)OCC(=O)[C@@]12OC(C)(C)O[C@@H]1C[C@H]1[C@H]3C[C@H](F)C4=CC(=O)C=C[C@@]4(C)[C@]3(F)[C@H](O)C[C@@]12C	-1%[25.6 µM]	-6%[25.6 µM]	-6%[25.6 µM]	i	-1%[34.4 µM]	0%[34.4 µM]
COc1ccc(-c2nc3cnc(Nc4cccc(OC)c4)nc3n(C[C@H]3CCCO3)c2=O)cc1	4%	-8%	1%	i	-1%	-3%
COc1ccc(/C=N/n2c(SC)nnc2-c2ccccc2)c(OC)c1OC	?	?	0%	i	-3%	13%
O=C(COC(=O)CCCc1c[nH]c2ccccc12)Nc1ccc2c(c1)OCO2	29%	24%	-2%	i	-2%	-4%
CN1C(=O)C2(Nc3ccccc3-c3nc4ccccc4n32)c2ccccc21 (configuration not stated)	10%	22%	-5%	i	-1%	-3%
CC(Sc1ncc(C#N)c(N)n1)C(=O)Nc1ccccc1 (configuration not stated)	32µM*	?	-2%	i	-1%	0%
Cc1cc(/C=N/n2cnnc2)c(C)n1-c1ccc(OCc2ccccc2F)cc1	?	?	-3%[11.4 µM]	i	1%	0%
CCCC[C@@H]1C[C@H]1C(NS(=O)(=O)c1cccc2cccnc12)c1ccc(-c2ccccc2)cc1 (some centres not stated)	4%	25%	-12%	i	0%	0%
NCC(=O)Nc1ccccc1	?	?	-4%[11.4 µM]	i	1%[15.4 µM]	-5%[15.4 µM]
COc1cccc(-n2nnnc2SCC(=O)Nc2cccc(C)n2)c1	25µM*	?	1%	i	-1%	0%
O=P(O)(O)C(O)C(F)(F)C(F)(F)C(F)(F)C(F)F (configuration not stated)	4µM*	?	-5%	i	-2%	-1%
Cc1ccc2ccccc2c1COC(=O)c1nonc1N	16µM*	?	-2%	i	0%	1%
Cc1ccc(-n2nnnc2SCC(=O)Nc2ccccc2N2CCCCC2)cc1C	3.2µM*	?	1%	i	-1%	-2%
COc1cc(NC(=O)CSCc2cnn(-c3ccccc3)c2-n2cccc2)cc(OC)c1	11%	23%	1%	i	0%	-2%
CC(C)[C@@H](OCc1ccccc1)[C@H](C)/C=N\OC[C@@H](O)[C@@H]1O[C@@H]2OC(C)(C)O[C@@H]2[C@H]1O	6%[11.4 µM]	-1%[11.4 µM]	.	.	2%[15.4 µM]	-4%[15.4 µM]
NC(=O)CSc1cn(CCNC(=O)c2cccs2)c2ccccc12	8%	32µM*	0%	i	-2%	1%
CCCn1c(-c2ccc(F)cc2)nc2c(NC(C)CN(C)C)nc(C)nc21 (configuration not stated)	?	?	-3%	i	0%	0%
COc1ccc(CN(C(=O)CNC(=O)c2ccco2)C(C(=O)NC2CCCC2)c2ccco2)cc1 (configuration not stated)	27%	10%	-6%	i	0%	-2%
O=C(O)CC[P+](c1ccccc1)(c1ccccc1)c1ccccc1	3.2µM*	?	-6%[11.4 µM]	i	1%[15.4 µM]	-2%[15.4 µM]
